Bioassay records as filed in PubChem.
An excerpt weighted towards active compounds, which were near 21% of everything screened.
Pf growth 96h: inhibits malaria parasite growth, 96 h; P. falciparum luciferase reporter growth, 96 h; Potency, µM (series often up to 28.7 µM), for inactives: at the top dose activity change, negative = inhibition, actives largely listed as inhibitors; 320,000 tested, 6.9% active; also: potency is read from the fitted curve at half-maximal effect; % is scaled to controls: 0 for no effect and ±100 for the full control effect
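Cell-based qHTS: luciferase-tagged P. falciparum in erythrocytes (2% hematocrit, 0.05% parasitemia final) incubated with compounds for 96 hours, 37 C, 5% CO2; luciferase detection reagent then added and luminescence measured.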
Pf growth 48h: P. falciparum growth inhibition at 48 hours (one generation) | P. falciparum luciferase growth in erythrocytes, 48 h | 310,000 tested, 5.9% active | Potency, µM (titrated, usually from 28.7 µM), without a hit: top-dose activity change, negative = inhibition, hits mostly inhibitors | AID 504832; also: potency is read from the fitted curve at half-maximal effect; % is scaled to controls: 0 for no effect and ±100 for the full control effect
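Here the parasites carry a stable luciferase gene and grow inside erythrocytes in Albumax-based RPMI medium with compound for one erythrocytic cycle. Activity is scored as loss of luminescent signal.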
HCMV inh: blocks human cytomegalovirus replication. HFF cells, HCMV-luciferase reporter, 72 h; stronger effect = lower value. activity change, negative = inhibition, % at 57.5 µM. 410,000 tested, 4.5% active. AID 1259415; in the data active = activity change below about -60%; inconclusive = no clear call, values can overlap the other calls; inactive = above about -39%; also: % is scaled to controls: 0 for no effect and ±100 for the full control effect
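Two compound doses tested in HFFs infected with HCMV-luciferase, MOI 1 PFU/cell, 72 h at 37C. Lysate luminescence read with OneGlo; data normalized against buffer-only and 10uM Salinomycin inhibitor controls.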
HCV inh: inhibitors of hepatitis C virus infection; Huh7.5.1 HCVcc-Cre infection, luciferase reporter, 44 h; Potency, µM (series often up to 41.8 µM), for inactives: at the highest dose activity change, negative = inhibition, hits mostly inhibitors; 340,000 tested, 3.4% active; AID 651820; also: potency is read from the fitted curve at half-maximal effect; % is scaled to controls: 0 for no effect and ±100 for the full control effect
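Infectious HCVcc-Cre (~0.5 moi) was added to cells just after compound, with cells seeded 4 h earlier at 1,000 per well. Luciferase activity after 44 h culture reported infection; substrate was incubated 15 min at room temperature before reading.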
CHX counter: counter-screen hit for Shiga toxin inhibitors, cycloheximide | cell reporter, cycloheximide protein synthesis inhibition counterscreen | max response, % | 300,000 tested, 12% active; in the data active = max response mostly above about 13%, no sharp cut-off; inactive = mostly below about 14%; also: read at 38.3 µM for the half of the compounds with a filed dose; 0% is about no effect
Shiga inhibitor: Shiga toxin inhibition. Vero cells, Shiga toxin protein synthesis inhibition reporter. inhibition, % at 38.7 µM. 290,000 tested, 9.2% active; in the data active = inhibition mostly above about 28%, no sharp cut-off; inactive = mostly below about 43%; also: 0% is about no effect
* hit, by the source's call; ? = inconclusive; . = no result shown; [ ] = remark or other dose. Unless noted, calls follow the shape of the dose curve; as a rule, active = well fitted inhibition curve with a large enough effect; inconclusive = small, poorly fitted or top-dose-only effect, or another doubt; inactive = no such curve, though single readings can be large or run the other way.

SMILES	Pf growth 96h	Pf growth 48h	HCMV inh	HCV inh	CHX counter	Shiga inhibitor
COc1cc2c(C#N)c(N3CCCC3)nc(N)c2c(N)n1	?	36.3%	-19.4	?	0.6	10.5
CC(Oc1ccc(Cl)cc1Cl)C(=O)NNC(=O)c1cccnc1 (stereo not given)	21.4%	5.9%	-21.2	14.0%	2.4	3.0
O=C(NCc1cccc(Cl)c1)c1ccncc1	?	8.1%	-18.4	7.8%	9.1	33.1
CC(C)C1N(C(N)=S)N=CC1(C)C (stereo not given)	9.4%	?	5.5	20.6%	8.7	9.3
Cc1ccc(CN2CC[C@H]3C=CCc4cccc(c43)C2)cc1	?	5.22µM*	-18.8	?	.	.
NNC(=O)c1sc2cc(C(F)(F)F)cnc2c1-c1ccccn1	-9.1%	-3.1%	-29.0	-6.4%	1.8	-10.6
CN(C)c1ccc(/C=C/C=N/Nc2nc(N3CCOCC3)nc(N3CCOCC3)n2)cc1	1.4%	13.8%	2.9	-29.8%	-5.7	-8.6
O=C(Nc1ccc(CN2CCOCC2)cc1)c1cc2ccccc2o1	.	21.3%	20.6	35.5µM*	34.3*	64.2*
N/C(=N\OC(=O)C12CC3CC(CC(C3)C1)C2)c1ccccn1	-26.9%	?	101.2	7.6%	41.1*	42.8*
O=C(c1cc(Sc2ccc(Cl)cc2)nc2ccccc12)N1CCN(c2ccccn2)CC1	56.6%	11.7µM*	-31.5	?	-4.1	13.8
S=c1[nH]nc(COc2ccccc2)n1/N=C/c1ccc(Cl)cc1	1.2%	9.6%	13.1	3.0%	-2.4	20.8
O=C(COC(=O)CCC(=O)c1ccc(Cl)cc1)NC1CC1	19.1%	19.1%	13.1	18.6%	0.3	-7.5
Oc1ccc(Cl)cc1Cc1ccccc1	7.57µM*	10.7µM*	0.0	-23.0%	.	.
O=C(c1ccccc1)c1nc2c(n1O)CCCCC2	-12.8%	122.2%	-26.1	-4.5%	32.0*	44.0*
COC(=O)C1=C(C)NC(=O)NC1c1ccccc1 (stereo not given)	?	-8.5%	38.0	4.4%	-1.2	9.7
CC(C)(C)c1ccc(OCC(O)CN(CCO)CC(O)Cn2ccc3ccccc32)cc1 (stereo not given)	?	11.7µM*	-16.8	?	2.0	-10.2
COc1ccc(OC)c(NC(=O)c2cc3cc4ccc(C)cc4nc3s2)c1	.	.	-14.8	.	.	.
CC(NC(=O)CSC1=NCCS1)c1ccccc1 (stereo not given)	-18.3%	15.3%	-76.0*	5.6%	-1.1	-11.9
Cc1nn(C)c(C)c1CN(C)C(=O)c1cc2n(n1)C(C(F)(F)F)CC(c1cccs1)N2 (stereo not given)	9.28µM*	?	?	?	-3.3	-12.1
CC1=C(C(=O)OCC(C)C)C(c2cc3c(cc2Br)OCO3)NC(=O)N1C (stereo not given)	-23.2%	10.4µM*	-22.1	?	-1.6	-5.8
Cc1ccc(-c2noc(C3CCN(C(=O)Nc4ccc(C#N)cc4)CC3)n2)o1	18.1%	?	-83.7*	10µM*	-1.8	-3.5
COC(=O)c1cc(C#N)c(N2CCN(C)CC2)nc1C	8.5%[5.75 µM]	3.1%	6.2	-20.9%	-2.8	18.5
CC(C)N1CC(C(=O)Nc2ccc(F)c(Cl)c2)CC1=O (stereo not given)	35.6%	-9.7%	29.7	14.7%	1.7	.
O=C(/C=C/c1ccc(O)c(O)c1)c1ccc(O)cc1O	.	.	.	.	10.1*	34.9*
COc1cc(NC(=O)CCc2c(C)nc3cc(-c4ccccc4)nn3c2C)cc(OC)c1OC	.	.	-104.4*	.	.	.
Cc1ccc2[nH]c3c(=O)n(CCN4CCOCC4)cnc3c2c1	57.3%	68.3%	-3.6	11.2%	38.8*	60.6*
CC1CC(C)CN(CCCNC(=O)c2c(O)nc3ccccn3c2=O)C1 (stereo not given)	?	4.15µM*	21.8	6.3%	.	.
COc1ccccc1CNC(=O)COC(=O)CSc1ccc(F)cc1	-9.9%	-4.1%	5.1	9.9%	.	.
